Reference: PubChem BioAssay (NCI)
About 83,000 compounds went through this panel and 20% of them were active in at least one assay; those are over-represented in the sample as a whole.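 How to read the values: 0–100, growth inhibition (40 = 60% inhibited); 0, no net growth; -100 to 0, cell death (-40 = 40% of starting cells died; -100 = all dead).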 A number with no mark means an inactive call. Activity calls are given as the source filed them. How the source made its calls: active means growth percent below 10; inactive means the rest.

System: MDA-MB-468 breast
Experiment: NCI-60 one-dose screen, 48 h (100 = growth as untreated, 0 = no growth, -100 = all killed)
Conditions: 10 µM unless noted

Going from `C=C1C(=O)O[C@H]2[C@H]1CC/C(COC(=O)NCc1cc[nH]c1)=C\CC[C@@]1(C)O[C@@H]21` to `CN(C)C(=O)C1=NC(CO)C(=O)N(c2ccc(Cl)cc2)N1` (centres undefined), the growth rises from 16.8% to 95.2%.

Going from `COc1ccc(/C(=N/O)c2cc(F)c(F)c(OC)c2F)cc1O` to `CN(Cc1cc(Cl)cc(Cl)c1O)Cc1cc(Cl)cc(Cl)c1O`, the growth rises from 18.4% to 36.5%.

Compared with `O=C(Nc1nc(-c2ccccc2)cs1)c1cc(-c2ccc(Br)cc2)nc2ccccc12`, `O=C(c1cccc(C(=O)c2ccc3c4c(cccc24)C(=O)N(c2ccccc2)C3=O)c1)c1ccc2c3c(cccc13)C(=O)N(c1ccccc1)C2=O` is higher in growth: 35.2% for the first, 91.3% for the second.

First: COC1=C(OC)C(=O)C(OC)=C(OC)C1=O
Second: Cc1cccc(C)c1NCc1nnc(-c2ccco2)o1
The growth of the first is lower: 33.4% for the first, 100% for the second.

Going from `IC(I)I` to `Cc1ccc(-c2cnc3sc4ccc(Cl)cc4n23)cc1`, the growth falls from 106% to 103%.

In the case of `Nc1ccccc1NC(=O)c1ccc(NC(=O)C/C=C/c2cccnc2)cn1`, the growth was -19.6% (active).
In the case of `COc1ccc2c(c1)/C(=C\c1c[nH]c3ccc(OC)cc13)C(=O)N2`, the growth was -22.5% (active).
For `Cc1cc(N/N=C/c2ccccn2)nc2ccccc12`, the growth was -13.3% (active).
For `CCC1=C[C@H]2CN(CCc3c([nH]c4ccccc34)[C@@](C(=O)OC)(c3cc4c(cc3OC)N(C)[C@H]3[C@@](O)(C(=O)OC)[C@H](OC(C)=O)[C@]5(CC)[C@@H]6C[C@@H]6CN6CC[C@]43[C@@H]65)C2)C1`, the growth was 7.4% (active).
